Reference: PubChem BioAssay AID1159580 (chemical genetic matrix, 2015)
Out of some 5,500 compounds screened, about 2,000 (36%) were called active. Another 18% or so got no clear call; they are omitted. Cut-off read from the data, not from the text of the source: active = normalized growth mostly below about 0.91 (no sharp cut-off); inconclusive = no clear call, values can overlap the other calls; inactive = mostly above about 0.92. The list shows a part of the results.

Test: chemical genetic growth profiling, strain panel (AID 1159580);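 note: tested at 20 µM; growth read once vehicle control cultures reached saturation at 30 °C; 1 = growth at the plate median or of vehicle wells; lower values mean less growth of the strain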
Conditions: S. cerevisiae deletion strains, growth OD

Measured: normalized growth

CCCCC/C=C\C/C=C\C/C=C\C/C=C\CCCC(=O)NCC(=O)O
inactive: locus YAL040C, strain CLN3, active compounds read low 1.02 | locus YDR150W, strain NUM1, active compounds read low 1.03 | locus YDR363W, strain ESC2, active compounds read low 1.02 | locus YER002W, strain NOP16, active compounds read low 1.02 | locus YGR078C, strain PAC10, active compounds read low 0.985 | locus YGR229C, strain SMI1, active compounds read low 0.963 | locus YNL153C, strain GIM3, active compounds read low 1.07 | locus YNL175C, strain NOP13, active compounds read low 0.941 | locus YNL197C, strain WHI3, active compounds read low 1.01 | locus YNL224C, strain SQS1, active compounds read low 0.979 | locus YOR083W, strain WHI5 (second series), active compounds read low 0.962
